Structures can show the parent of a compound that is named as a salt.
Columns and labels:
Settings in all cases: compound concentration in added solution (µM; 5 µl added to 20 µl cells): 10; 18 h
A431 [1] = assay: LBPA endosome anti-LBPA integrated intensity (sum per cell), Z-score; higher = more LBPA staining
Method in brief: (§1)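 Duplicate 384-well imaging plates were prepared with 5 µl of 10 µM compound solution per well, and 3,500 HeLa MZ or A431 cells in 20 µl were added on top. Following 18 h of incubation and fixation in 4% PFA, cells received 6C4 anti-LBPA antibody, filipin, propidium iodide and CellTracker green. Four images per well at 20× were segmented in MetaXpress to yield per-cell integrated LBPA or filipin intensity, whole-cell or within LBPA endosomes. These intensities are reported as Z-scores normalised in AcuityXpress.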

A431 [2] = assay: whole-cell filipin (free cholesterol) integrated intensity, Z-score; higher = more cholesterol staining
Method in brief: as §1

A431 [3] = assay: filipin (cholesterol) integrated intensity within LBPA endosomes, Z-score; higher = more cholesterol in LBPA endosomes
Method in brief: as §1

HeLa MZ [4] = assay: LBPA endosome anti-LBPA integrated intensity (sum per cell), Z-score; higher = more LBPA staining
Method in brief: as §1

HeLa MZ [5] = assay: whole-cell filipin (free cholesterol) integrated intensity, Z-score; higher = more cholesterol staining
Method in brief: as §1

HeLa MZ [6] = assay: filipin (cholesterol) integrated intensity within LBPA endosomes, Z-score; higher = more cholesterol in LBPA endosomes
Method in brief: as §1

| SMILES | LBPA endosome anti-LBPA integrated intensity (z-score) (A431 [1]) | whole-cell filipin (z-score) (A431 [2]) | filipin (z-score) (A431 [3]) | LBPA endosome anti-LBPA integrated intensity (z-score) (HeLa MZ [4]) | whole-cell filipin (z-score) (HeLa MZ [5]) | filipin (z-score) (HeLa MZ [6]) |
| --- | --- | --- | --- | --- | --- | --- |
| O=C(CCCCCCC(=O)Nc1ccccc1)NO [Vorinostat] | 0.0566 | 1.83 | -0.414 | – | – | – |
| COc1c2occc2c(OC)c2c(=O)cc(C)oc12 [Khellin] | -0.364 | -0.787 | -0.439 | -0.599 | -0.817 | -0.439 |
| CC(C)OC(=O)C(C)(C)Oc1ccc(C(=O)c2ccc(Cl)cc2)cc1 [Fenofibrate] | -0.471 | -0.324 | -0.435 | -0.341 | -0.246 | -0.631 |
| C=CCc1ccccc1OCC(O)CNC(C)C (centres undefined) [Alprenolol hydrochloride] | -0.146 | 0.0188 | -0.22 | -0.138 | 0.141 | -0.133 |
| CCN1C(=O)NC(c2ccccc2)C1=O (centres undefined) [Ethotoin] | -0.277 | -0.136 | -0.353 | -0.178 | -0.484 | -0.513 |
| CC1(C)S[C@@H]2[C@H](NC(=O)[C@H](N)c3ccccc3)C(=O)N2[C@H]1C(=O)O [Ampicillin trihydrate] | -0.606 | -0.896 | -0.569 | -0.403 | -0.707 | -0.702 |
| CCCC1C(=O)N2C(N(C)C)=Nc3ccc(C)cc3N2C1=O (centres undefined) [Azapropazone] | -0.356 | 0.0445 | -0.348 | – | – | – |
| Clc1ccc(COC(Cn2ccnc2)c2ccc(Cl)cc2Cl)c(Cl)c1 (centres undefined) [Miconazole] | 0.0492 | 0.107 | -0.0467 | 1.55 | 0.176 | 0.514 |
| O=C(NCCN1CCOCC1)c1ccc(Cl)cc1 [Moclobemide] | -0.577 | -0.751 | -0.499 | -0.12 | -0.413 | -0.447 |
| C=C(NC(=O)C(=C)NC(=O)c1csc(C2=N[C@@H]3c4csc(n4)[C@H]4NC(=O)c5csc(n5)[C@H]([C@](C)(O)[C@@H](C)O)NC(=O)[C@H]5CSC(=N5)/C(=C/C)NC(=O)[C@H]([C@@H](C)O)NC(=O)c5csc(n5)[C@]3(CC2)NC(=O)[C@H](C)NC(=O)C(=C)NC(=O)[C@H](C)NC(=O)[C@H]([C@@H](C)CC)N[C@@H]2C=Cc3c([C@H](C)O)cc(nc3[C@H]2O)C(=O)O[C@@H]4C)n1)C(N)=O [Thiostrepton] | – | – | – | -0.253 | -0.786 | -0.596 |
| Nc1nc2n[nH]nc2c(=O)[nH]1 [Azaguanine-8] | -0.399 | -1.15 | -0.438 | – | – | – |
| NC[C@@H]1O[C@@H](O[C@H]2[C@H](O)[C@@H](O[C@H]3O[C@H](CO)[C@@H](O)[C@H](N)[C@H]3O)[C@H](N)C[C@@H]2N)[C@@H](O)[C@H](O)[C@H]1O [Kanamycin A sulfate] | -0.635 | -0.97 | -0.515 | -0.981 | -0.361 | -0.597 |
| CCN(CC)C(=S)SSC(=S)N(CC)CC [Disulfiram] | – | – | – | 0.205 | 0.0194 | -0.407 |
| Fc1ccc([C@@H]2CCNC[C@H]2COc2ccc3c(c2)OCO3)cc1 [Paroxetine Hydrochloride] | – | – | – | 0.516 | -0.28 | 2.03 |
| CCN(CC)C(=O)c1ccc(O)c(OC)c1 [Ethamivan] | -0.477 | -0.452 | -0.43 | -0.0996 | 0.274 | -0.268 |
| C1CCC(C(CC2CCCCN2)C2CCCCC2)CC1 (centres undefined) [Perhexiline maleate] | – | – | – | -0.192 | 0.438 | 2.62 |
| O=C1NCCN1CCN1CCC(c2cn(-c3ccc(F)cc3)c3ccc(Cl)cc23)CC1 [Sertindole] | – | – | – | 0.384 | -0.48 | 2.2 |
| CC(C)(C)CC(C)(C)c1ccc(OCCOCC[N+](C)(C)Cc2ccccc2)cc1 [Benzethonium chloride] | – | – | – | 1.55 | -0.53 | 0.517 |

| SMILES | LBPA endosome anti-LBPA integrated intensity (z-score) (A431 [1]) | whole-cell filipin (z-score) (A431 [2]) | filipin (z-score) (A431 [3]) | LBPA endosome anti-LBPA integrated intensity (z-score) (HeLa MZ [4]) | whole-cell filipin (z-score) (HeLa MZ [5]) | filipin (z-score) (HeLa MZ [6]) |
| --- | --- | --- | --- | --- | --- | --- |
| CC(C)n1c(/C=C/C(O)CC(O)CC(=O)O)c(-c2ccc(F)cc2)c2ccccc21 (centres undefined) [Fluvastatin sodium salt] | – | – | – | -1.11 | -0.754 | -0.372 |
| COC(=O)Nc1nc2cc(C(=O)c3ccc(F)cc3)ccc2[nH]1 [Flubendazol] | -0.354 | -0.303 | -0.305 | – | – | – |
| O=c1[nH]cc(F)c(=O)[nH]1 [5-fluorouracil] | -0.738 | 0.716 | -0.862 | – | – | – |
| COc1cnc(NS(=O)(=O)c2ccc(N)cc2)nc1 [Sulfameter] | -0.428 | -0.426 | -0.447 | -0.0725 | -0.359 | -0.542 |
| CCN(CC)CCOC(=O)C1(c2ccc([N+](=O)[O-])cc2)CCCC1 [Nitrocaramiphen hydrochloride] | -0.558 | -0.0743 | -0.346 | 0.568 | -0.278 | -0.0224 |
| CC(CN(C)C)CN1c2ccccc2Sc2ccccc21 (centres undefined) [Trimeprazine tartrate] | 3.47 | 1.36 | 2.12 | – | – | – |
| Clc1ccccc1C(c1ccccc1)(c1ccccc1)n1ccnc1 [Clotrimazole] | -0.44 | -0.0982 | -0.276 | 0.655 | 0.216 | -0.063 |
| CCc1nn(CCCN2CCN(c3cccc(Cl)c3)CC2)c(=O)n1CCOc1ccccc1 [Nefazodone HCl] | 0.334 | 0.625 | 0.483 | 2.39 | 0.969 | 1.14 |
| C[C@@H]1C[C@H]2[C@@H]3C[C@H](F)C4=CC(=O)C=C[C@]4(C)[C@@]3(Cl)[C@@H](O)C[C@]2(C)[C@H]1C(=O)COC(=O)C(C)(C)C [Clocortolone pivalate] | -0.276 | -0.183 | -0.253 | -1.1 | -0.473 | -0.536 |
| CN(Cc1cnc2nc(N)nc(N)c2n1)c1ccc(C(=O)N[C@@H](CCC(=O)O)C(=O)O)cc1 [Methotrexate] | -0.383 | 0.354 | -0.754 | – | – | – |
| COC(=O)Nc1nc2cc([S+]([O-])c3ccccc3)ccc2[nH]1 (centres undefined) [Oxfendazol] | -0.637 | -0.236 | -0.364 | – | – | – |
| C[C@H](CS)C(=O)N1CCC[C@H]1C(=O)O [Captopril] | -0.394 | -0.482 | -0.442 | -0.389 | 0.478 | -0.261 |
| O=C1CN(/N=C/c2ccc([N+](=O)[O-])o2)C(=O)N1 [Nitrofurantoin] | -0.475 | -0.354 | -0.501 | -1.22 | -0.515 | -0.575 |
| CC(NCCC(c1ccccc1)c1ccccc1)c1ccccc1 (centres undefined) [Fendiline hydrochloride] | – | – | – | 1.29 | 0.948 | 2.94 |
| COC(=O)C1=C(C#N)NC(C)=C(C(=O)OC(C)C)C1c1cccc([N+](=O)[O-])c1 (centres undefined) [Nilvadipine] | -0.407 | 0.11 | -0.268 | -0.929 | 0.875 | -0.158 |
| O=C(N[C@H](CO)[C@H](O)c1ccc([N+](=O)[O-])cc1)C(Cl)Cl [Chloramphenicol] | -0.509 | -0.952 | -0.558 | -0.731 | -1.01 | -0.762 |
| CCN(CC)CCNc1ccc(CO)c2sc3ccccc3c(=O)c12 [Hycanthone] | 5.49 | 2.31 | 2.68 | – | – | – |

From the supplement of paper PMC6607015
